# Several values for one entry are separate records, joined by “and”; a condition that tells them apart may be missing. Equal entries are not always repeated. Structures can show the parent of a compound that is named as a salt.
# What was measured:
# Experiment in all cases: cell viability relative to vehicle control; higher = less cytotoxic
# Details in all cases: 10 µM
# K562 = test system: K562
# Method in brief: (§1)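 CRISPR-edited SRSF2 P95 mutant and isogenic wild-type clones of four leukaemia lines were screened against Selleck bioactive, kinase and epigenetic probe libraries, with identity-inconsistent compounds removed. Compounds were acoustically dispensed into 384-well plates at a single 10 µM dose, with 2000 cells in 50 µL medium per well. After 48 h, supernatant was removed and CellTiter-Glo luminescence was read. Viability was expressed as percent of the on-plate DMSO vehicle control, analysed in Genedata Screener.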
# MARIMO = test system: MARIMO
# Method in brief: as §1
# MOLM14 = test system: MOLM14
# Method in brief: as §1
# OCI-AML2 = test system: OCI-AML2
# Method in brief: as §1
SMILES,cell viability (K562; SRSF2 genotype: SRSF2 P95H/wt),cell viability (K562; SRSF2 genotype: SRSF2 wt/wt),cell viability (MARIMO; SRSF2 genotype: SRSF2 P95H/wt),cell viability (MARIMO; SRSF2 genotype: SRSF2 wt/wt),cell viability (MOLM14; SRSF2 genotype: SRSF2 P95H/wt),cell viability (MOLM14; SRSF2 genotype: SRSF2 wt/wt),cell viability (OCI-AML2; SRSF2 genotype: P95H/wt),cell viability (OCI-AML2; SRSF2 genotype: wt/wt)
COc1cc(/C=C/C(=O)O[C@H]2CC[C@]34C[C@]35CC[C@]3(C)[C@@H]([C@H](C)CCC=C(C)C)CC[C@@]3(C)[C@@H]5CC[C@H]4C2(C)C)ccc1O [Gamma-Oryzanol],96.7% and 93.9%,97.5%,98.5%,107%,103%,101%,97.7%,107%
CC1(C)CC[C@]2(C(=O)O[C@@H]3O[C@H](CO)[C@@H](O)[C@H](O)[C@H]3O)CC[C@]3(C)C(=CC[C@@H]4[C@@]5(C)CC[C@H](O[C@@H]6O[C@H](C(=O)O)[C@@H](O)[C@H](O)[C@H]6O)C(C)(C)[C@@H]5CC[C@]43C)[C@@H]2C1 [Chikusetsusaponin IVa],100% and 103%,106%,103%,114%,102%,105%,104%,111%
FC(F)(F)Oc1ccc(-c2ccc3nnc(C(F)(F)F)n3c2)cc1,91% and 96.6%,102%,95.7%,97.8%,95.2%,112%,89%,94.4%
C[C@@H](Nc1nc(N[C@H](C)C(F)(F)F)nc(-c2cccc(Cl)n2)n1)C(F)(F)F [Vorasidenib (AG-881)],91.3% and 90.9%,84.7%,88.3%,105%,89%,85.3%,104%,98.3%
CCCCCC(=O)O[C@]1(C(C)=O)CC[C@H]2[C@@H]3CCC4=CC(=O)CC[C@]4(C)[C@H]3CC[C@@]21C [Hydroxyprogesterone caproate],40.1% and 34.4%,39.2%,29.2%,24.9%,38.5%,21%,28.8%,23.7%
CN(C)CC(c1ccc(O)cc1)C1(O)CCCCC1 (stereo not given) [Desvenlafaxine Succinate],96.4% and 90.5%,101%,98.4%,103%,98.4%,100%,100%,90%
CC(C)(C)NC(=O)N[C@H](C(=O)N1C[C@H]2[C@@H]([C@H]1C(=O)NC(CC1CCC1)C(=O)C(N)=O)C2(C)C)C(C)(C)C (stereo not given in full) [Boceprevir],85.6% and 87.6%,84.2%,71.3%,73.2%,91.1%,84.3%,84%,88.9%
CNC[C@H](O)[C@@H](O)[C@H](O)[C@H](O)CO [Meglumine],108% and 107%,107%,108%,106%,101%,107%,112%,109%
O=C1Nc2ccc(I)cc2C1=Cc1cc(Br)c(O)c(Br)c1,96.6% and 89.4%,90.1%,89.9%,109%,84.7%,93.8%,86.7%,90.7%
CCOc1ccccc1OCCN[C@H](C)Cc1ccc(OC)c(S(N)(=O)=O)c1 [Tamsulosin],100% and 96%,90.7%,85.2%,103%,97.5%,98%,87.4%,105%
O=C(NCc1cccc(O)c1)Nc1nc(-c2ccncc2)cs1,92% and 95.8%,106%,65.6%,85.8%,25.3%,60.8%,18.8%,27.6%
C[C@H](CCC(=O)O)[C@H]1CC[C@H]2[C@@H]3[C@H](O)C[C@@H]4C[C@H](O)CC[C@]4(C)[C@H]3CC[C@]12C [Chenodeoxycholic acid],97.4% and 101%,99.7%,104%,108%,100%,101%,98.4%,106%
O=[N+]([O-])c1ccc(S(=O)(=O)N2CCN(c3ccnc4cc(Cl)ccc34)CC2)c([N+](=O)[O-])c1,69.2% and 80.5%,71.8%,27.1%,30.7%,2.07%,22.7%,0.47%,0.54%
Cn1c(=O)cc(N2CCC[C@@H](N)C2)n(Cc2ccccc2C#N)c1=O,96.9% and 97.8%,88.7%,94%,97.1%,91.3%,98.3%,98%,101%
CN(C)c1cc(NC(=O)CNC(C)(C)C)c(O)c2c1CC1CC3C(N(C)C)C(=O)C(C(N)=O)=C(O)C3(O)C(=O)C1=C2O (stereo not given) [Tigecycline],94.1%,97.6%,94.9%,97.2%,99.2%,96.9%,106%,95.7%
CC(C)(C)NC(=O)[C@H]1CC[C@H]2[C@@H]3CC[C@H]4NC(=O)C=C[C@]4(C)[C@H]3CC[C@]12C [Finasteride],103% and 99%,97.5%,94.3%,105%,101%,102%,99.7%,106%
CCCCNc1ccc(C(=O)OCCN(C)C)cc1 [Tetracaine hydrochloride (Pontocaine)],99.3% and 87.2%,90.7%,93.4%,105%,92.2%,96.2%,94%,98.4%
Cc1ncc([N+](=O)[O-])n1CC(O)CCl (stereo not given) [Ornidazole],96.6% and 100%,94.7%,102%,104%,91.9%,105%,103%,106%
Nc1nc(N)c2nc(-c3cccc(O)c3)cnc2n1,80.3% and 89.9%,83.4%,63.7%,59.2%,57.2%,57.8%,48.7%,53.1%
O.O=C([O-])c1ncccc1O.O=C([O-])c1ncccc1[O-].[H+].[O]=[V][OH] [VO-Ohpic trihydrate],100% and 92.1%,95.5%,106%,102%,122%,110%,121%,119%

# Source: the supplement of paper PMC10981050
